Source: PubChem BioAssay AID1159580 (chemical genetic matrix, 2015)
Among all 5,500 compounds or so, about 2,000 (36%) were called active. About 18% were inconclusive and are not listed. No stated cut-off is given here; in the data, active means normalized growth mostly below about 0.91 (no sharp cut-off); inconclusive means no clear call, values can overlap the other calls; inactive means mostly above about 0.92. The list shows a part of the results.

Assay: chemical genetic growth profiling, strain panel (AID 1159580);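 further: tested at 20 µM; growth read once vehicle control cultures reached saturation at 30 °C; 1 = growth at the plate median or of vehicle wells; lower values mean less growth of the strain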
Details: growth OD
[1] = S. cerevisiae deletion strains, locus YDR150W, strain NUM1, active compounds read low
[2] = S. cerevisiae deletion strains, locus YMR263W, strain SAP30, active compounds read low
[3] = S. cerevisiae deletion strains, locus YPL055C, strain LGE1, active compounds read low
[4] = S. cerevisiae deletion strains, locus YPL241C, strain CIN2, active compounds read low

Measured: normalized growth

NCC(O)C1CCCCCCC1 (configuration not stated)
inactive: S. cerevisiae deletion strains, locus YAL040C, strain CLN3, active compounds read low 1.01 | S. cerevisiae deletion strains, locus YCL061C, strain MRC1 (second series), active compounds read low 1.01 | [1] 0.995 | S. cerevisiae deletion strains, locus YDR363W, strain ESC2, active compounds read low 0.994 | S. cerevisiae deletion strains, locus YER002W, strain NOP16, active compounds read low 0.999 | [2] 0.999 | S. cerevisiae deletion strains, locus YNL175C, strain NOP13, active compounds read low 1.01 | S. cerevisiae deletion strains, locus YNL197C, strain WHI3, active compounds read low 1.01 | S. cerevisiae deletion strains, locus YNL224C, strain SQS1, active compounds read low 1 | S. cerevisiae deletion strains, locus YOR083W, strain WHI5 (second series), active compounds read low 1.04 | [3] 0.992 | [4] 1

COc1ccc(CN2C(=O)CSC2c2ccccn2)cc1 (configuration not stated)
inactive: S. cerevisiae deletion strains, locus YAL013W, strain DEP1, active compounds read low 1.01 | S. cerevisiae deletion strains, locus YBR229C, strain ROT2, active compounds read low 0.995 | S. cerevisiae deletion strains, locus YCL061C, strain MRC1, active compounds read low 0.977 | S. cerevisiae deletion strains, locus YDL101C, strain DUN1, active compounds read low 1.01 | S. cerevisiae deletion strains, locus YDL134C, strain PPH21, active compounds read low 1 | [1] 1.01 | S. cerevisiae deletion strains, locus YEL061C, strain CIN8, active compounds read low 1.01 | S. cerevisiae deletion strains, locus YGR078C, strain PAC10, active compounds read low 1.01 | S. cerevisiae deletion strains, locus YHR030C, strain SLT2, active compounds read low 0.998 | S. cerevisiae deletion strains, locus YHR087W, strain rtc3, active compounds read low 1.01 | S. cerevisiae deletion strains, locus YJL187C, strain SWE1, active compounds read low 0.989 | S. cerevisiae deletion strains, locus YJR043C, strain POL32, active compounds read low 0.995 | S. cerevisiae deletion strains, locus YJR075W, strain HOC1, active compounds read low 1.01 | S. cerevisiae deletion strains, locus YKL190W, strain CNB1, active compounds read low 1 | S. cerevisiae deletion strains, locus YLR039C, strain RIC1, active compounds read low 0.97 | S. cerevisiae deletion strains, locus YLR058C, strain SHM2 (second series), active compounds read low 0.991 | S. cerevisiae deletion strains, locus YLR085C, strain ARP6, active compounds read low 0.971 | S. cerevisiae deletion strains, locus YLR262C, strain YPT6, active compounds read low 0.953 | S. cerevisiae deletion strains, locus YML094W, strain GIM5, active compounds read low 1.02 | S. cerevisiae deletion strains, locus YMR219W, strain ESC1, active compounds read low 0.993 | [2] 0.993 | S. cerevisiae deletion strains, locus YNL153C, strain GIM3, active compounds read low 0.999 | S. cerevisiae deletion strains, locus YNL298W, strain CLA4 (second series), active compounds read low 0.994 | S. cerevisiae deletion strains, locus YNL322C, strain KRE1, active compounds read low 1 | S. cerevisiae deletion strains, locus YNR030W, strain Alg12, active compounds read low 1 | S. cerevisiae deletion strains, locus YOL006C, strain TOP1, active compounds read low 0.988 | [3] 1 | [4] 1.07 | S. cerevisiae deletion strains, locus YPR135W, strain CTF4, active compounds read low 0.985 | S. cerevisiae strains, strain wild type, active compounds read low 1
